Sampled rows, rich in hits. Any-hit rate of the full collection: about 2.9%.
SKN-1 block: inhibitors of C. elegans SKN-1; actives 0.49% (n = 360,000); inhibition, % at 21.8 µM; C. elegans VP596 Pgst-4::GFP/RFP ratio, acrylamide-induced, 24 h;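 active = interference check ratio from 0.5 to 1.5 plus GFP to RFP signal ratio inhibition reaching or exceeding a fixed threshold, cut at about 30% in these data, passing the limit was not always enough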
PG9 binder: small molecules binding HIV-1 gp120 antibody PG9; TR-FRET gp120-PG9 antibody binding; actives 0.43% (n = 360,000); AID 624416; inhibition, % at 6.7 µM; in the data active = inhibition above about 8.5%
EP2 modulator: modulators of human EP2 prostaglandin E2 receptor. P43116. EP2-expressing cells, cAMP HTRF FRET, PGE2 co-stimulation. induction, % at 25 µM. AID 940. actives 0.83% (n = 260,000);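 active = compounds whose cAMP rise, as percent of the full-agonist control response, exceeds 60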;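 note: rat C6 glioma line stably carrying human EP2 under a CMV promoter; the protocol text gives 20 µM as final concentration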
Target sequence (P43116 whole entry, looked up): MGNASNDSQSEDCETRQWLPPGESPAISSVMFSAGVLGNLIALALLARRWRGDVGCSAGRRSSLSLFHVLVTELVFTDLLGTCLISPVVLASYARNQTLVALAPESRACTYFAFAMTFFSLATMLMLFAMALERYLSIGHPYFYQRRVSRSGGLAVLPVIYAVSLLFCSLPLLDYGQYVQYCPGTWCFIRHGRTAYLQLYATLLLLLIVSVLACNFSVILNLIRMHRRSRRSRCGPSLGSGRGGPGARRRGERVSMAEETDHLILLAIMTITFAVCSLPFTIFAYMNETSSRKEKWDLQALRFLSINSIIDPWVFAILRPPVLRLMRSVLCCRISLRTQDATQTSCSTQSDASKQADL
Rev-erbA mod: modulators of human Rev-erb alpha DNA binding; Rev-erbα–FITC-DNA binding, fluorescence polarization, 90 min; P20393; AID 1259318; activity, % at 10 µM; actives 0.79% (n = 370,000);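 active = activity above about 14%, limit read from the data; passing the limit was not always enough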
PGE2 EP2 inh: EP2 receptor (human) inhibition. P43116. C6 glioma cells expressing human EP2, cAMP TR-FRET; cells stimulated with saturating PGE2. inhibition, % at 25 µM. actives 0.52% (n = 260,000);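 active = percent inhibition above 40 after rounding to a whole number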;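 note: rat C6 glioma host cells with rolipram phosphodiesterase inhibitor present; the protocol text gives 20 µM as final concentration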
RAM inhibit: yeast RAM network inhibition | S. cerevisiae dse1pr::URA3 reporter, 5-FOA growth OD615, 2 d; analog-sensitive cbk1-as2 kinase mutant strain | inhibition, % at 50 µM | actives 1.8% (n = 190,000) | AID 868;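 active = inhibition above a set limit, 3 SD over mean compound inhibition, cut at about 8.4% in these data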;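 note: inhibition rescues growth on 5-FOA so higher OD means more RAM inhibition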
Hits are given with their value; i = inactive; nt = not tested or not shown.

SMILES | SKN-1 block | PG9 binder | EP2 modulator | Rev-erbA mod | PGE2 EP2 inh | RAM inhibit
CN(C)CCCN=c1c2ccccc2n(C)c2[nH]c(=O)n(C)c(=O)c12 | nt | nt | i | nt | 46 | nt
O=C(O)c1cc2c(=O)c3ccccc3oc2nc1C(F)(F)F | i | i | nt | i | nt | nt
CCOC(=O)Cc1[nH]nc2c1C1(C(=O)N(C)c3ccccc31)C(C#N)=C(N)O2 (configuration not stated) | nt | nt | i | nt | i | nt
O=S1(=O)CCN(c2ccccc2CC(c2c[nH]c3ccccc23)c2c[nH]c3ccccc23)CC1 | i | i | i | i | 52.4 | nt
COc1ccc(-c2cc(-c3cc(F)ccc3O)[nH]n2)cc1OC | i | i | i | i | 66.4 | i
CCc1nnc(NC(=O)CSc2nnc(COc3ccc(C)cc3)n2-c2ccccc2)s1 | i | i | i | i | i | 8.7
O=C(O)c1ccc(/C=C2/SC(=S)N(Cc3ccccc3)C2=O)cc1 | i | i | nt | i | nt | nt
CSc1nc(N2CCOCC2)c2sccc2n1 | i | i | i | i | i | i
CCc1ccc(C2C(C(=O)OC)=C(C)NC3=C2C(=O)c2ccccc23)cc1 (configuration not stated) | nt | nt | i | nt | i | nt
COCCn1c2ccccc2n2c(=O)n(CC(=O)N3CCCc4ccccc43)nc12 | nt | nt | i | nt | i | nt
CN1CCC[C@H]1c1cccnc1.O=C(O)c1ccccc1O.O=C([OH2+])c1ccccc1O.O=C([OH2+])c1ccccc1O.O=C([OH2+])c1ccccc1O.[Mn] | nt | nt | i | nt | 42 | nt
O=C(Nc1sc(NC(=O)c2cccs2)nc1-c1cccs1)c1ccccc1 | nt | nt | 61 | nt | i | nt
Oc1ccc(Cc2nccc3cc(O)c(O)cc23)cc1O | nt | nt | i | nt | 53 | nt
COc1ccc2oc(=O)c(C(=O)NNC(=O)c3ccc(OC)c(OC)c3)cc2c1 | nt | nt | i | nt | i | nt
O=C1C2CCCCN2C(=O)c2ccccc2N1Cc1ccccc1F (configuration not stated) | nt | nt | i | nt | i | nt
COC(=O)[C@H]1CN(C(=O)C2CC(=O)N(C)C2)C[C@@H]1c1ccccc1F (some centres not stated) | nt | nt | i | nt | i | nt
COCCCNC(=S)N(Cc1cc2c(C)ccc(C)c2[nH]c1=O)C1CCCCC1 | nt | nt | i | nt | i | nt
O=C(CSc1nnc(-c2cccnc2)o1)N(C1CCCCC1)C1CCCCC1 | nt | nt | i | nt | i | nt
CCCCS/C(=C(/C#N)C(N)=O)c1cc2c([nH]1)CCCC2 | 37 | i | i | i | i | i
CCOC(=O)C(C)C1(O)c2ccccc2-c2ncccc21 (configuration not stated) | 37 | i | i | i | i | i
CC(C)Cn1c2c(c(O)c(C(=O)Nc3ccc(F)cc3)c1=O)CCCC2 | i | i | i | i | i | i
O=C(CN(c1ccccc1)S(=O)(=O)c1ccccc1)NCCSc1nc2ccccc2s1 | i | i | i | i | i | i
CCOC(=O)C1Nc2ccccc2C2c3ccccc3CC12 (configuration not stated) | i | i | nt | i | i | nt
COc1ccccc1C(=O)COC(=O)c1cccc(-n2cnnn2)c1 | i | i | nt | i | nt | nt
Cc1nn2c(C(F)(F)F)c3c(nc2c1-c1ccccc1)CCC3 | i | i | 62 | i | i | i
SMILES | SKN-1 block | PG9 binder | EP2 modulator | Rev-erbA mod | PGE2 EP2 inh | RAM inhibit
CN(C)c1ccc(N=Nc2nccs2)cc1 | 56 | i | nt | i | nt | nt
COc1ccc(C2SCC(=O)N2c2nc3ccccc3s2)cc1 (configuration not stated) | i | i | i | i | i | i
CSc1ccc(/C=N/N2CCN(Cc3ccc(Cl)cc3)CC2)cc1 | 55 | i | i | i | i | i
CCOC(=O)c1cc2c(=O)n3cccc(C)c3nc2n(C(C)C)c1=N | nt | nt | i | nt | i | nt
O=[N+]([O-])c1ccc(Oc2ccc(S(=O)(=O)Nc3ccccc3)cc2)cc1 | i | nt | i | nt | i | 9.8
O=C(NCc1cccnc1)C1C2C=CC(O2)C1C(=O)Nc1ccc2ncccc2c1 (configuration not stated) | nt | nt | i | nt | i | nt
CCOC(=O)c1c(-c2ccc(C)o2)csc1NC(=O)CN1CCN(CC)CC1 | i | i | i | i | i | i
C=CCOc1cccc(C2C(C(=O)c3ccc(C)o3)=C(O)C(=O)N2Cc2ccncc2)c1 (configuration not stated) | i | 11 | i | i | i | i
Fc1ccc2[nH]c3c(N4CCN(c5ccccc5)CC4)ncnc3c2c1 | i | i | i | i | 88 | i
CC(C)C(=O)N1CCC(c2nc3c(nnn3Cc3ccccc3Cl)c(=O)[nH]2)CC1 | nt | nt | i | nt | i | nt
C[C@H](NC(=O)c1nc[nH]c1C(=O)N[C@@H](Cc1ccccc1)C(=O)OCc1ccccc1)c1ccccc1 | i | i | i | i | i | 8.6
O=C(CCN1CCCCC1c1cccnc1)NCc1ccccc1 (configuration not stated) | i | i | i | i | i | i
COCCNC(=O)C(=O)NCCc1c[nH]c2ccccc12 | nt | nt | i | nt | i | nt
Cc1ccccc1C(=O)N1CCN(c2ccc(NC(=O)c3ccc([N+](=O)[O-])o3)cc2)CC1 | i | i | i | i | 130 | nt
CCOc1ccccc1N=CC1=C(O)CC(c2ccccc2)CC1=O (configuration not stated) | i | i | i | i | i | 11
O=C(O)CCCSc1ccccc1 | nt | nt | i | nt | i | nt
CC(C)(C)c1ccc(O)c(CN(Cc2cc(C(C)(C)C)ccc2O)C2CCCCC2)c1 | nt | nt | i | nt | 64 | nt
O=C(CSc1nnc(-c2ccncc2)o1)Nc1ccc(Cl)cn1 | nt | nt | i | nt | i | nt
CCOc1ccc(NC(=O)CSc2nnc(-c3cccc(O)c3)o2)cc1 | nt | nt | i | nt | i | nt
Fc1ccc(-n2nnc(-c3nccs3)n2)cc1 | 71.4 | i | i | i | i | i
CC1(c2ccccc2)CC(C)(C)N(C(=O)CSc2nnc(N)s2)c2ccccc21 (configuration not stated) | i | i | i | i | i | i
COc1ccc(CNC(=O)CSCc2cnn(-c3ccccc3)c2-n2cccc2)cc1 | i | i | i | i | i | i
COc1ccc(S(=O)(=O)Nc2cc3c4c(oc3c3ccccc23)CC(C)(C)CC4=O)cc1 | 35 | i | i | i | i | i
CC1Oc2ccccc2N(CC(=O)NCC(N)=O)C1=O (configuration not stated) | nt | nt | i | nt | i | nt
Cc1ccc(C)c(N2CCN(c3cnn(-c4nc5ccccc5s4)c(=O)c3Cl)CC2)c1 | i | i | i | i | i | 9.1
SMILES | SKN-1 block | PG9 binder | EP2 modulator | Rev-erbA mod | PGE2 EP2 inh | RAM inhibit
CCOC(=O)c1c(NS(=O)(=O)c2ccc(Br)cc2)sc2c1CCC2 | i | i | i | i | i | 9.8
O=c1cc(-c2ccccc2Cl)c2c([nH]1)CCC2 | 67 | i | i | i | i | i
Nc1cc(C(=O)O)c(N)c2c1C(=O)c1ccccc1C2=O | 43 | nt | i | nt | i | nt
CCOc1ccc(NC(=S)Nc2ccc3nsnc3c2)cc1 | i | i | i | i | 44 | i
CC1(C)[C@@H]2CC[C@@]1(CS(=O)(=O)Nc1ccccc1)C(=O)C2 | nt | nt | i | nt | 51 | nt
Cc1ccc(O)c(-c2cc(-c3cccc(F)c3)n[nH]2)c1 | 37.0 | i | i | i | i | i
COc1ccccc1Nc1nc(NCc2ccco2)c2ccccc2n1 | i | i | i | i | i | nt

Assay outcomes: PubChem, several laboratories
